# Measured values taken from PubChem BioAssay (EPA / NIEHS).
# Records with an inconclusive call do not appear. Activity calls are given as the source filed them. The calls were made as follows, unless noted: active = hit-call score of the fitted dose curve at least 0.9, where 1 is the maximum; inactive = score below 0.9.
# Columns and labels:
# [1] = ATG_M_32_TRANS: Attagene TRANS-FACTORIAL HepG2 Assay for M32 Transcription Factor (Internal Marker) (AID 2282984; active = hit-call score of the fitted dose curve at least 0.9, where 1 is the maximum;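 also: transcript level of a background control reporter unit measured by RT-PCR and capillary electrophoresis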); details: HepG2 Attagene TRANS M32 internal marker reporter
# In short: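 HepG2 cells transiently transfected with GAL4-UAS reporter units, dosed for 24 hours. Reporter mRNA quantified by RT-PCR, 6-FAM labelling, HpaI digestion and capillary electrophoresis; internal-marker signal fitted upward relative to DMSO.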
# [2] = target: Transcriptional activator Myb (Homo sapiens) (UniProt P10242); assay: ATG_Myb_CIS: Attagene CIS-FACTORIAL HepG2 Assay for human Myeloblastosis (Myb) Proto-Oncogene Transcription Factor (AID 2282986); details: HepG2 Attagene CIS-FACTORIAL Myb reporter transcription; actives raise or lower the signal
# In short: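 After 24 h of compound dosing, total RNA from transfected HepG2 cells is reverse-transcribed and the reporter sequences amplified, labeled and separated by capillary electrophoresis. Values come from bidirectional fitting against DMSO.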
# [3] = target: Nuclear respiratory factor 1 (Homo sapiens) (UniProt Q16656); assay: ATG_NRF1_CIS: Attagene CIS-FACTORIAL HepG2 Assay for human Nuclear Respiratory Factor 1 (NRF1) Orphan Gene (AID 2282987); details: HepG2 NRF1 cis-element reporter, Attagene multiplex; actives raise or lower the signal
# In short: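 Measured: fluorescent reporter-specific RT-PCR products from transfected HepG2 cells, separated by capillary electrophoresis. Exposure lasted 24 h. Analysis used bidirectional curve fitting with DMSO as negative control.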
# [4] = ATG_NF_kB_CIS: Attagene CIS-FACTORIAL HepG2 Assay for human Nuclear Factor Kappa B (NF-kB) (AID 2282991); details: HepG2 Attagene cis-factorial NF-kB reporter mRNA; actives raise or lower the signal
# In short: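 Fluorescence of labelled RT-PCR products separated by capillary electrophoresis gives reporter mRNA levels from transfected HepG2 cells exposed 24 h; values are fitted in both directions relative to DMSO.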
# [5] = ATG_NRF2_ARE_CIS: Attagene CIS-FACTORIAL HepG2 Assay for human Nuclear Factor Erythroid 2 Related Factor 2 (NFR2) response to Antioxidant Response Elements (ARE) (AID 2282992); details: HepG2 Attagene ARE/NRF2 reporter, transcription factor activity; actives raise or lower the signal
# In short: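 HepG2 cells transiently transfected with multiplexed cis-regulated reporter transcription units measure endogenous transcription factor activity. Reporter mRNA at 24 h is quantified by RT-PCR, fluorescent labelling and capillary electrophoresis, with bidirectional fitting relative to DMSO.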
# [6] = target: Myc proto-oncogene protein (Homo sapiens) (UniProt P01106); assay: ATG_Myc_CIS: Attagene CIS-FACTORIAL HepG2 Assay for human Myelocytomatosis (Myc) Proto-Oncogene Transcription Factor (AID 2282990); details: HepG2, Attagene cis-reporter transcription factor activity; actives raise or lower the signal
# In short: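 Fluorescence intensity of reporter-specific cDNA fragments, separated by capillary electrophoresis, gives the signal. Transfected HepG2 cells carrying cis-promoter reporter constructs are incubated with compound for 24 h; DMSO serves as baseline.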
# [7] = ATG_NFI_CIS: Attagene CIS-FACTORIAL HepG2 Assay for human Nuclear Factor I (NFI) (AID 2282989); details: HepG2 cis-regulatory reporter, NFI response element transcription; actives raise or lower the signal
# In short: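 Transfected HepG2 liver cells, exposed 24 h, supplied total RNA for oligo(dT) reverse transcription and reporter-specific PCR. Labelled, HpaI-cut fragments were sized by capillary electrophoresis; DMSO set the baseline for bidirectional fitting.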
# [8] = target: Nuclear receptor subfamily 4 group A member 2 (Homo sapiens) (UniProt P43354); assay: ATG_NURR1_TRANS: Attagene TRANS-FACTORIAL HepG2 Assay for human Nuclear Receptor Related Protein 1 (NURR1) (AID 2282985; active = hit-call score of the fitted dose curve at least 0.9, where 1 is the maximum); details: HepG2 Attagene TRANS reporter, mRNA readout
# In short: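 HepG2 cells transiently transfected with NURR1-Gal4 chimera and GAL4-UAS reporter units; after 24 hr compound exposure, reporter mRNA quantified by RT-PCR and capillary electrophoresis; gain of signal fitted against DMSO.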
# Myc proto-oncogene protein (Homo sapiens), sequence (P01106 whole entry, looked up, the tested form may be a part): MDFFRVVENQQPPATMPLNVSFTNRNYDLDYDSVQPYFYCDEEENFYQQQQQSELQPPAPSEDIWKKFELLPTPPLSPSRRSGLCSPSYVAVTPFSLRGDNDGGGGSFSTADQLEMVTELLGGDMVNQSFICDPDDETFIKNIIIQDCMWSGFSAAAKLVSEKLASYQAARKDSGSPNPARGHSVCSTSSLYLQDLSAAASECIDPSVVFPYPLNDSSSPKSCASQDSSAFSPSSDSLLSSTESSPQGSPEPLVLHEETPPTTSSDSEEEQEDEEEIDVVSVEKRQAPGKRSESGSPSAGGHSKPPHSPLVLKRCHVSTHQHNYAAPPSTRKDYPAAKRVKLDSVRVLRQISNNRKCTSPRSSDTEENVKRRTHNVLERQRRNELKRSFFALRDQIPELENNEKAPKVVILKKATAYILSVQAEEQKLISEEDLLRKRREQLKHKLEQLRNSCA
# Transcriptional activator Myb (Homo sapiens), sequence (P10242 whole entry, looked up): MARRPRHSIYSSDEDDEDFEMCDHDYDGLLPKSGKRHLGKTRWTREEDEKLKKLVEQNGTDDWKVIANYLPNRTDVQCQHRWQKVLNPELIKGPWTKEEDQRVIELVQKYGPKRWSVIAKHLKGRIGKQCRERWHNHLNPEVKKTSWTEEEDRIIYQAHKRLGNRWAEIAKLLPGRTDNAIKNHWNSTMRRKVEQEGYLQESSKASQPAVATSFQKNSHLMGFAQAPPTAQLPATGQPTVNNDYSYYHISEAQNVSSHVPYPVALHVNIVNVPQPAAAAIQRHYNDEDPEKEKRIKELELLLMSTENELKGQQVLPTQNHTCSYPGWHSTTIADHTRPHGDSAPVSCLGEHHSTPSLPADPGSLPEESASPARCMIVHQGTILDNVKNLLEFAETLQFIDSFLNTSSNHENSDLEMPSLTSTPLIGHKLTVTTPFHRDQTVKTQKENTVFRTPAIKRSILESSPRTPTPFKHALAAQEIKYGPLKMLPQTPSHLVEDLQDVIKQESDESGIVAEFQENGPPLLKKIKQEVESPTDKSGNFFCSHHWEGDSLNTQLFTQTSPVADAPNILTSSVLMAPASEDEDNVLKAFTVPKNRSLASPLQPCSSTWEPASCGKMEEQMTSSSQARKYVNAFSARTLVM
# Nuclear respiratory factor 1 (Homo sapiens), sequence (Q16656 whole entry, looked up): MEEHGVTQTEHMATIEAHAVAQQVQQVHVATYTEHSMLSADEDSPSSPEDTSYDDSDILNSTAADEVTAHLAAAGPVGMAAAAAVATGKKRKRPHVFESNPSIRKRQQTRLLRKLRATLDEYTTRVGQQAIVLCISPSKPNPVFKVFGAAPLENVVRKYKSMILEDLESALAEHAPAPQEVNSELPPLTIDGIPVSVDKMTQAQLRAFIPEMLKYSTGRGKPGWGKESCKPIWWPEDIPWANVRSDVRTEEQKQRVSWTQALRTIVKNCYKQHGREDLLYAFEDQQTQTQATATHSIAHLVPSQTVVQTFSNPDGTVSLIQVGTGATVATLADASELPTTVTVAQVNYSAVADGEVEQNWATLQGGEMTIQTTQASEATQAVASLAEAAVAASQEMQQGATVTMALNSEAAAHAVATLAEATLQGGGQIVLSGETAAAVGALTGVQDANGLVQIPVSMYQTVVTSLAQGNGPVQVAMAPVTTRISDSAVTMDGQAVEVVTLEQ
# Nuclear receptor subfamily 4 group A member 2 (Homo sapiens), sequence (P43354 whole entry, looked up, the tested form may be a part): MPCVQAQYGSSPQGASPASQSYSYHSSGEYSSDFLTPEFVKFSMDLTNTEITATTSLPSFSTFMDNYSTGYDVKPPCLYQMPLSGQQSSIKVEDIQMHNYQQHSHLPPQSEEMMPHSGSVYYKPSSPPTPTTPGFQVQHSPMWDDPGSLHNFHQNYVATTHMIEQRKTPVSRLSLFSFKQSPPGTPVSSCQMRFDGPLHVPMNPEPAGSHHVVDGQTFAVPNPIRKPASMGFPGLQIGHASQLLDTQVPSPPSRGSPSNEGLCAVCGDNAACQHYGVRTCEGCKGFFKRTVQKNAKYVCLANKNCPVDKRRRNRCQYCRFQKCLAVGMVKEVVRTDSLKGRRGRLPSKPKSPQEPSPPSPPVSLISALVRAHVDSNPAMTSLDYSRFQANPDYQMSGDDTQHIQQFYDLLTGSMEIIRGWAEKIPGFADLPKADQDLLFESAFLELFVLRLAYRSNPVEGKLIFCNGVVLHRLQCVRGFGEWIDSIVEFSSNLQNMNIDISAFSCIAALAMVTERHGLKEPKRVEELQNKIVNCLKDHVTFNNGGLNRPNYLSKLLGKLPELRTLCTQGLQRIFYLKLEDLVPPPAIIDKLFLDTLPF
smiles,measurement,setting,value
Cc1ccccc1C(=O)Nc1cccc(OC(C)C)c1,outcome,[1],inactive
same,outcome,[2],inactive
same,outcome,[3],inactive
same,outcome,[4],inactive
same,AC50,[5],57.3 µM (active)
CC(=O)OC(c1ccccc1)C(Cl)(Cl)Cl (configuration not stated),outcome,[1],inactive
same,outcome,[2],inactive
same,outcome,[3],inactive
same,outcome,[6],inactive
same,outcome,[5],inactive
CCC(=O)C(CC(C)N(C)C)(c1ccccc1)c1ccccc1 (configuration not stated),outcome,[1],inactive
same,outcome,[2],inactive
same,outcome,[3],inactive
same,outcome,[7],inactive
same,outcome,[6],inactive
same,outcome,[5],inactive
O=[N+]([O-])c1ccc2c3c(cccc13)CC2,outcome,[1],inactive
same,outcome,[2],inactive
same,outcome,[3],inactive
same,outcome,[7],inactive
same,outcome,[4],inactive
same,AC50,[5],6.63 µM (active)
CC(Br)C(=O)O (configuration not stated),outcome,[1],inactive
same,outcome,[3],inactive
same,outcome,[7],inactive
same,outcome,[6],inactive
same,outcome,[4],inactive
same,outcome,[5],inactive
Nc1cccc2ccccc12,outcome,[8],inactive
same,outcome,[3],inactive
same,outcome,[7],inactive
same,outcome,[6],inactive
same,AC50,[5],77.9 µM (active)
O=C(O)Cc1ccccc1,outcome,[2],inactive
same,outcome,[3],inactive
same,outcome,[7],inactive
same,outcome,[6],inactive
same,AC50,[5],25.9 µM (active)
Cc1ccc2ccccc2c1C,outcome,[1],inactive
same,outcome,[2],inactive
NC(=O)O,outcome,[1],inactive
same,outcome,[8],inactive
same,outcome,[3],inactive
same,outcome,[6],inactive
same,outcome,[4],inactive
CCN1CCC2(CC1)COc1cc3c(cc12)N(C(=O)c1ccc(-c2ccc(-c4nnc(C)o4)cc2C)cc1)CC3,outcome,[1],inactive
same,outcome,[2],inactive
same,outcome,[3],inactive
same,outcome,[6],inactive
same,outcome,[4],inactive
same,AC50,[5],5.17 µM (active)
Nc1cccc(Cl)c1,outcome,[1],inactive
same,outcome,[8],inactive
same,outcome,[2],inactive
same,outcome,[3],inactive
same,outcome,[6],inactive
same,outcome,[4],inactive
same,outcome,[5],inactive
Fc1ccc(C2(Cn3cncn3)OC2c2ccccc2Cl)cc1 (configuration not stated),outcome,[8],inactive
same,outcome,[2],inactive
same,outcome,[3],inactive
same,outcome,[6],inactive
same,outcome,[4],inactive
same,AC50,[5],44.7 µM (active)
CCC[CH2][Sn]([Cl])([Cl])[Cl],outcome,[2],inactive
same,outcome,[3],inactive
same,outcome,[7],inactive
same,AC50,[5],5.38 µM (active)
N#CCCO,outcome,[2],inactive
same,outcome,[3],inactive
same,outcome,[7],inactive
same,outcome,[6],inactive
same,outcome,[4],inactive
same,outcome,[5],inactive
CCOP(=S)(OCC)SCCS(=O)(=O)CC,outcome,[3],inactive
same,outcome,[6],inactive
CC(C)CCCCCCOC(=O)c1ccccc1C(=O)OCCCCCCC(C)C,outcome,[2],inactive
same,outcome,[3],inactive
same,outcome,[6],inactive
same,outcome,[4],inactive
same,outcome,[5],inactive
COC(=O)c1sccc1S(=O)(=O)NC(=O)Nc1nc(C)nc(OC)n1,outcome,[8],inactive
same,outcome,[2],inactive
same,outcome,[3],inactive
same,outcome,[5],inactive
COc1cc2c(cc1OC)[C@@]13CCN4CC5=CCO[C@H]6CC(=O)N2[C@H]1[C@H]6[C@H]5C[C@H]43,outcome,[1],inactive
same,outcome,[2],inactive
same,outcome,[3],inactive
same,outcome,[6],inactive
same,outcome,[4],inactive
same,outcome,[5],inactive
O=c1[nH]c(=O)[nH]c(=O)[nH]1,outcome,[1],inactive
same,outcome,[8],inactive
same,outcome,[3],inactive
same,outcome,[6],inactive
same,outcome,[4],inactive
same,outcome,[5],inactive
O=C(Nc1ccc2[nH]ccc2c1)c1cc2cc(F)ccc2n1Cc1cccc(F)c1,outcome,[1],inactive
same,outcome,[8],inactive
same,outcome,[3],inactive
same,outcome,[7],inactive
same,AC50,[6],16.6 µM (active)
same,AC50,[5],8.08 µM (active)
C=C(C)C#N,outcome,[1],inactive
same,outcome,[2],inactive
same,outcome,[3],inactive
same,outcome,[7],inactive
same,outcome,[6],inactive
same,outcome,[5],inactive
CC(C)(OO)c1ccccc1,outcome,[1],inactive
same,outcome,[2],inactive
same,outcome,[3],inactive
same,outcome,[7],inactive
CNC,outcome,[1],inactive
same,outcome,[8],inactive
same,outcome,[2],inactive
same,outcome,[3],inactive
same,outcome,[6],inactive
same,outcome,[5],inactive
C1CCC(NC2CCCCC2)CC1,outcome,[1],inactive
same,outcome,[2],inactive
same,outcome,[3],inactive
same,outcome,[7],inactive
same,outcome,[5],inactive
CCOP(=S)(OCC)Oc1ccc(S(C)=O)cc1 (configuration not stated),outcome,[2],inactive
same,outcome,[3],inactive
same,outcome,[7],inactive
same,outcome,[5],inactive
O=C/C=C/c1ccccc1,outcome,[1],inactive
same,outcome,[8],inactive
same,outcome,[3],inactive
same,outcome,[7],inactive
same,outcome,[6],inactive
same,outcome,[4],inactive
O=P(O)(O)CN(CP(=O)(O)O)CP(=O)(O)O,outcome,[1],inactive
same,outcome,[8],inactive
same,outcome,[2],inactive
same,outcome,[3],inactive
same,outcome,[6],inactive
same,outcome,[4],inactive
CCOC(=O)Nc1cccc(OC(=O)Nc2ccccc2)c1,outcome,[2],inactive
same,outcome,[3],inactive
same,outcome,[7],inactive
same,AC50,[5],17.2 µM (active)
Cc1ccccc1N,outcome,[1],inactive
same,outcome,[8],inactive
same,outcome,[2],inactive
same,outcome,[3],inactive
same,outcome,[7],inactive
same,outcome,[5],inactive
CCCCP(CCCC)CCCC,outcome,[2],inactive
same,outcome,[3],inactive
same,outcome,[7],inactive
same,outcome,[6],inactive
O=[N+]([O-])c1c(Cl)c(Cl)cc(Cl)c1Cl,outcome,[1],inactive
same,outcome,[3],inactive
same,outcome,[6],inactive
same,outcome,[4],inactive
COP(=S)(OC)Oc1c(Cl)cc(C)cc1Cl,outcome,[1],inactive
same,outcome,[8],inactive
same,outcome,[3],inactive
same,outcome,[7],inactive
same,outcome,[6],inactive
same,outcome,[4],inactive
same,AC50,[5],29.2 µM (active)
CCCCCCCCSC(=O)Oc1cc(Cl)nnc1-c1ccccc1,outcome,[8],inactive
same,outcome,[2],inactive
same,outcome,[3],inactive
same,AC50,[7],73.7 µM (active)
same,outcome,[6],inactive
same,outcome,[4],inactive
same,AC50,[5],52.7 µM (active)
BrCCBr,outcome,[8],inactive
same,outcome,[3],inactive
same,outcome,[7],inactive
same,outcome,[4],inactive
same,outcome,[5],inactive
CC(=[OH+])/C=C(/C)[O-].CC(=[OH+])/C=C(/C)[O-].CC(=[OH+])/C=C(/C)[O-].[Fe],outcome,[8],inactive
same,outcome,[2],inactive
same,outcome,[3],inactive
same,outcome,[6],inactive
same,outcome,[4],inactive
